# Hits are enriched below; roughly 2.3% of the tested compounds scored in any of these assays.
# MITF TRPM1 inh = MITF TRPM1 promoter inhibition in SK-MEL-5 cells | SK-MEL-5 TRPM1 promoter luciferase, 24 h | inhibition, % at 12.5 µM | 0.83% of 330,000 active | AID 488899;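 active means mean inhibition across replicates of 60% or more, whatever share of single replicates reaches that level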
# LMP1 NFkB inh = Epstein-Barr LMP1 NF-kappaB reporter inhibition; inhibition, % at 12.5 µM; 0.69% of 350,000 active; AID 504558; LMP1-induced NF-kappaB luciferase reporter cells, luminescence; in the data active means inhibition above about 41%;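 further: 0% = neutral control wells and 100% = reference inhibitor control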
# Gli-Sufu antag = antagonists of Gli-Sufu signaling; AID 588413; Sufu-KO-LIGHT fibroblasts, Gli luciferase reporter luminescence; 0.74% of 340,000 active; inhibition, % at 5 µM;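 active means inhibition above about 55%, limit read from the data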;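 further: 0% = DMSO-treated cells and 100% = wells with medium but no cells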
# 697 NFkB inh = inhibitors of the PMA/ionomycin-induced NF-kB reporter in 697 B cells; AID 435022; 0.33% of 330,000 active; 697 B-cell NF-kB luciferase reporter, 16 h; inhibition, % at 4 µM; in the data active means inhibition above about 35%
# Jurkat NFkB inh = lowers PMA/ionomycin-induced NF-kB signal in Jurkat cells. PMA/ionomycin-induced NF-kB luciferase reporter, luminescence. inhibition, % at 4 µM. 0.53% of 330,000 active. AID 435003; in the data active means inhibition above about 50%
# Shn3 3UTR inh = reduces Shn3 3'UTR luciferase signal in osteoblasts | inhibition, % at 12.5 µM | Clone20 osteoblast Shn3 3'UTR firefly luciferase, 24 h | AID 588674 | 0.52% of 360,000 active;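 active means mean inhibition of at least 75% with every replicate also reaching 75%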;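 further: 0% = median of neutral control wells and 100% = pilot-screen positive control compound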
# Jurkat NFkB conf = lowers PMA/ionomycin-induced NF-kB signal in Jurkat cells. shares compounds with Jurkat NFkB inh. Jurkat NF-kB luciferase, 16 h. inhibition, % at 4 µM. 27% of 2,700 active. AID 435020;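 active means inhibition reaching about 45% at 4 µM in either replicate, limit read from the data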;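 further: plate controls were PMA/ionomycin stimulated DMSO wells for no effect and unstimulated DMSO wells for full effect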
# Active calls of the source: *; · = not tested or not shown.
SMILES,MITF TRPM1 inh,LMP1 NFkB inh,Gli-Sufu antag,697 NFkB inh,Jurkat NFkB inh,Shn3 3UTR inh,Jurkat NFkB conf
COc1cccc(N2CCN(C(=O)c3cn(Cc4ccccc4)nc3-c3cccnc3)CC2)c1,24.5,7.6,2.4,-45.5,60.5*,16.3,40.4
CN(Cc1nc2ccccc2c(=O)[nH]1)C(=O)c1cccc(S(=O)(=O)N2CCc3ccccc32)c1,8.7,8.1,11.8,-84.3,58.5*,-5.9,-12.9
CCOC(=O)N1CCN(C(=O)/C(=C/c2cccs2)NC(=O)c2cccs2)CC1,9.9,-2.9,1.4,14.4,7.7,-5.6,·
Cc1ccc(-c2nc(-c3ccccn3)no2)cc1,89.8*,87.8*,74.9*,25.9,69.2*,91.8*,79.2*
CC1C/C(=C/c2ccccn2)C(=O)/C(=C/c2ccccn2)C1 (stereo not drawn),100.5*,90.4*,34.2,-75.7,91.1*,94.9*,28.5
C/C(=N/NC(=O)CNC(=O)c1ccco1)c1ccco1,9.7,-6.7,9.1,6.2,17.4,-5.8,·
CCOc1cccc(-c2nnc3n2N=C(c2cc(OC)ccc2OC)CS3)c1,9.1,8.4,-0.5,-64.1,53.5*,57.3,47.7*
COc1ccc(C2CC(c3ccc(Cl)cc3)n3nc(N)nc3N2)cc1 (stereo not drawn),-11.8,7.8,-23.0,12.5,7.8,10.7,·
O=C(c1c(Cl)nc2sccn12)N1CCN(c2cccc(Cl)c2)CC1,25.9,12.8,-1.6,-3.8,60.6*,35.4,47.4
O=C(c1ccc(Br)cc1)c1cc([N+](=O)[O-])ccc1N1CCOCC1,6.6,-1.1,21.7,-43.3,72.1*,3.8,51.4*
COc1ccccc1-c1nc(-c2ccc(Br)o2)no1,·,-54.7,-32.4,-216.3,-175.0,-19.2,-110.2
COc1ccc(C(=O)Nc2nc3ccccc3[nH]2)cc1OC,-66.8,-16.4,-41.9,-80.0,-87.0,-33.9,·
O=C(O)[C@H]1CCC(=O)N1Cc1ccco1,2.2,-9.6,2.8,-7.8,-12.9,-4.5,·
O=C(Nc1ccc2ccccc2c1)c1cnccn1,-28.6,-5.4,-58.7,-220.0,-183.9,-60.4,-107.7
CCN(CC)CCn1c2ccccc2c2cnc(N=CN(C)C)c(C#N)c21,4.1,-33.2,6.0,-23.9,-38.0,-6.8,·
CC(Oc1ccc(Br)cc1)C(=O)N1CCC(C(N)=O)CC1 (stereo not drawn),1.2,-6.7,-8.3,2.2,-3.8,8.1,·
COc1cccc2sc(Nc3nc(-c4ccccn4)cs3)nc12,52.7,46.1*,·,-132.2,97.6*,70.9,31.8
CSc1nc(N)n2nc(-c3ccc(Cl)cc3)cc2n1,-73.8,-47.9,-53.7,-205.7,-165.5,-90.7,-90.2
Cc1cc(Cl)c2oc(C(=O)N(C)CCCN3CCOCC3)c(C)c2c1,-16.1,-6.8,15.1,-34.6,2.5,4.3,·
O=C(Nc1ccc(Cl)c(Cl)c1)Nc1ccon1,1.4,12.2,-17.7,-17.9,52.7*,-6.7,32.4
COc1ccc(-n2c(SCC(=O)NCC3CCCO3)nc3c([nH]c4ccccc43)c2=O)cc1OC (stereo not drawn),16.6,-0.6,7.3,14.4,-0.4,-3.4,·
O=[N+]([O-])c1ccc(N/N=C/c2cccc(O)c2O)cc1,-20.4,-52.3,36.0,-111.6,80.9*,6.8,-5.4
Cc1cc(C)n2c(SCC(C)C)nnc2n1,-15.9,-3.0,-8.7,0.8,-13.0,1.3,·
CC(=O)NC(c1ccco1)c1cc(Cl)c2cccnc2c1O (stereo not drawn),·,·,·,·,·,51.1,·
COc1cc2c(cc1OC)C(C)N(C(=O)c1cc(C)on1)CC2 (stereo not drawn),30.4,16.9,36.9,21.3,64.3*,6.9,50.7*
SMILES,MITF TRPM1 inh,LMP1 NFkB inh,Gli-Sufu antag,697 NFkB inh,Jurkat NFkB inh,Shn3 3UTR inh,Jurkat NFkB conf
COc1ccc(CCC(=O)Nc2ncc(C)s2)cc1OC,-5.2,-6.6,2.4,-7.7,-20.8,-12.5,·
O=C(Nc1nccs1)c1ccccc1N=Cc1ccccc1,-40.3,1.9,-22.9,-31.6,-27.9,-19.9,·
Nc1nc(SCc2ccccc2)c2[nH]cnc2n1,-8.2,4.0,-6.0,10.0,-17.6,16.1,·
CCOc1ccc2c(c1)C(=NNC(=O)c1ccncc1)c1cc(OCC)ccc1-2,0.2,11.2,47.6,-81.1,-20.5,-8.0,·
CC(C)(C)c1ccc(C(=O)Nc2ccc(Cl)cc2)cc1,-107.1,-28.1,-72.3,-188.0,-161.4,-130.0,-115.7
Cc1nc(-c2ccc(NC(=O)c3ccccc3)cc2)cs1,-14.5,-6.9,-153.7,-84.9,-194.9,-3.2,-124.8
COc1ccc(S(=O)(=O)N2CCN(C(=O)CCOc3ccccc3)CC2)cc1OC,5.1,20.4,2.1,18.9,17.1,-3.5,·
O=c1c2ccccc2nc2n1CCc1c-2[nH]c2ccccc12,-37.4,-68.3,-133.6,-175.6,-193.5,-132.1,-85.1
COc1ccc(N(C)C2=NS(=O)(=O)c3ccccc32)cc1,31.3,12.9,-4.8,-73.1,55.6*,9.5,38.6
O=[N+]([O-])c1ccc(N2CCN(c3ccccc3)CC2)nc1,-16.0,-9.5,-11.3,1.8,19.5,-15.8,·
N#CCC(=O)N/N=C\c1cc(Br)ccc1OC/C=C/c1ccccc1,-95.8,-8.3,-74.2,-75.5,-63.2,-59.6,·
CCOc1ccc(NC(=O)COC(=O)C2(C)CC2(Cl)Cl)c([N+](=O)[O-])c1 (stereo not drawn),-7.9,1.9,-15.0,-4.9,-2.0,-0.8,·
COc1ccccc1Nc1nc2ccccc2n1C,-91.1,-28.6,-39.1,-80.4,-80.1,-62.8,·
CCCCCc1ccc(-c2cn(CCc3c[nH]c4ccccc34)nn2)cc1,-9.9,-13.0,0.9,-63.9,55.7*,14.7,14.1
O=C(Nc1ccc(Cl)cc1)c1ccc2c(c1)OCO2,-69.1,-37.7,-111.3,-191.8,-130.1,-15.1,·
C/C(=C\C(=O)c1ccc(C)cc1)Nc1cccc(O)c1,-72.6,-33.1,-9.4,-188.1,-186.3,-42.0,-7.1
CNCCCOc1ccc(C)cc1Br,-0.9,0.4,0.9,-7.8,8.5,-25.6,·
COc1ccc(-c2ccc3oc(-c4ccc(OC)cc4)c(C#CCO)c3c2)cc1,1.0,16.1,5.5,-38.8,73.2*,85.0,56.9*
CN1CCSc2ccc(C(=O)Nc3cccc(F)c3)cc21,-62.4,-57.0,-48.5,-1.1,-153.1,-25.5,-14.8
COc1ccc(C2C3=C(CC(C)(C)CC3=O)Oc3ncn(CC(C)C)c(=N)c32)cc1 (stereo not drawn),-19.3,-3.1,-1.4,10.5,-13.6,0.0,·
Cc1c(C(=O)C(=O)N2c3ccc(F)cc3CCC2C)c2ccccc2n1C (stereo not drawn),12.2,6.9,26.8,-63.9,64.7*,-7.0,31.8

# Screens from PubChem BioAssay.
